# FLuc modulator – qHTS profiling assay for firefly luciferase inhibitor/activator using purifed enzyme and Km concentrations of substrates (counterscreen for miR-21 project) | Luciferin 4-monooxygenase (Photinus pyralis), P08659 | purified FLuc, Km substrates, luminescence inhibition | Potency, µM (titrated, usually from 57.5 µM), for the others: top-dose activity change, negative = inhibition, most hits filed as inhibitors | hit rate 6.9% among 360,000 | AID 588342, 2011;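 also: plate controls were vehicle for no effect and reference inhibitor for full effect; nearly all actives have a fitted effect of over 55% in size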
# Target sequence (P08659 whole entry, looked up): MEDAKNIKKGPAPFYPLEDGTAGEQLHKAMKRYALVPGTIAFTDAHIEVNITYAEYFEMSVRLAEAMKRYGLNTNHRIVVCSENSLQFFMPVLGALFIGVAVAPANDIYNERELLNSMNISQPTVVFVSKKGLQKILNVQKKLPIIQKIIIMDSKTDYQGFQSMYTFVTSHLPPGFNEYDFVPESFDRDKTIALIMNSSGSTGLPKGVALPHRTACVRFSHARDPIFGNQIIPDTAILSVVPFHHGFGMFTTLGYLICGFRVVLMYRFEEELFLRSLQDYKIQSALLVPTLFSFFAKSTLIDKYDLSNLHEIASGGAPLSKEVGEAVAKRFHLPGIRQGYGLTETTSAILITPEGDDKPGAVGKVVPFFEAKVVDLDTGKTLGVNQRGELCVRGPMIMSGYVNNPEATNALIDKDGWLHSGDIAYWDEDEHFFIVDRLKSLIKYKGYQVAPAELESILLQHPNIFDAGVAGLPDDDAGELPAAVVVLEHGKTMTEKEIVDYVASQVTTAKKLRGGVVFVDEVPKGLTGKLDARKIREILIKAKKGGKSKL
#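 Purified P. pyralis luciferase, 10 nM final, with Km-level 10 uM D-luciferin and 10 uM ATP in 50 mM Tris acetate pH 7.5, 10 mM Mg acetate, 0.01% Tween-20, 0.05% BSA; 6-point qHTS titration about 60 µM downward; luminescence read.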
# Rab9 prom act – qHTS Assay for Rab9 Promoter Activators. Potency, µM (series often up to 9.22 µM), inactives show at the top dose activation, negative = inhibition, actives largely listed as activators. Huh7 Rab9 promoter-luciferase reporter, luminescence, 24 h. AID 485297, 2010. hit rate 2.8% among 320,000; also: % of control where 0% means no effect; nearly all actives have a fitted effect of over 60% in size
#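 Luminescence from Amplite-detected luciferase (10 minutes, ambient) reports Rab9 promoter activation. Before that, stable Rab9-luciferase Huh7 cells (1500/well, reduced-serum OP-MEM I plus 10% FBS) were exposed to compound for 24 hours at 37C.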
# SMN2 splice enh – qHTS Assay for Enhancers of SMN2 Splice Variant Expression. HEK293 SMN2-luciferase splicing reporter, luminescence, 30-36 h. Potency, µM (series often up to 46.1 µM), for inactives: at the highest dose activity change, positive = activation, usual class: activators. hit rate 2.8% among 210,000; also: % of control where 0% means no effect; nearly all actives have a fitted effect of over 55% in size
#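 qHTS luciferase splicing reporter: luminescence rises when SMN2 exon 7 is included in transfected HEK293 cells. Compound exposure lasted 30-36 h at 37C, with 4.5 mM final sodium butyrate as control, followed by a ONE-Glo read.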
# NPC1 promoter act – qHTS Assay for NPC1 Promoter Activators; Huh7 NPC1 promoter luciferase reporter, 24 h; Potency, µM (doses to about 9.22 µM), without a hit: top-dose activation, usual class: activators; hit rate 2.4% among 320,000; AID 485313, 2010; also: % of control where 0% means no effect; nearly all actives have a fitted effect of over 60% in size
#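 Luminescence from an NPC1 promoter-driven luciferase reporter in stably transfected Huh7 cells was measured after 24 h compound treatment at 37 °C, followed by 10 min ambient incubation with luciferase detection reagent.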
# ELG1 genotox – qHTS screen for small molecules that induce genotoxicity in human embryonic kidney (HEK293T) cells expressing luciferase-tagged ELG1; HEK293T ELG1-luciferase reporter, luminescence, 16 h; Potency, µM (series often up to 46 µM), for inactives: at the highest dose activity change, positive = activation, actives largely listed as activators; hit rate 1.3% among 330,000; AID 504466, 2011; also: % of control where 0% means no effect; nearly all actives have a fitted effect of over 60% in size
#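 Reporter readout depends on ELG1 protein level, which increases with genetic stress. After 16 hr compound exposure at 37 °C, luciferase activity was quantified using ONE-Glo.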
# KinaseGlo FLuc – Counterscreen for Luciferase (Kinase-Glo TM) Inhibition; Luciferin 4-monooxygenase (Photuris pensylvanica), Q27757; Kinase-Glo luciferase, ATP luminescence, 8 min; Potency, µM (doses to about 38.3 µM), inactives show top-dose activity change, negative = inhibition, usual class: inhibitors; hit rate 0.28% among 200,000; AID 1379, 2008; also: % is scaled to controls: 0 for no effect and ±100 for the full control effect; nearly all actives have a fitted effect of over 60% in size
#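 Luminescence was the read-out, taken after 8-minute incubation at ambient temperature. Luciferase turned over luciferin with 10 uM ATP in imidazole pH 7.2 buffer containing KCl, MgCl2, Tween 20 and BSA.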
# * = called active by the depositor; u = inconclusive; x = no result shown; [ ] = dose if it differs, or a comment. Shown are actives, neighbours in structure and some others; about 7.5% of the full set was active somewhere. Calls follow the shape of the dose curve; as a rule, active = well fitted curve in the direction sought with a large enough effect; inconclusive = small, poorly fitted or top-dose-only effect, or another doubt; inactive = no such curve, though single readings can be large; an effect the other way counts as inactive or inconclusive. Potency is read from the fitted curve at half-maximal effect.
SMILES,FLuc modulator,Rab9 prom act,SMN2 splice enh,NPC1 promoter act,ELG1 genotox,KinaseGlo FLuc
Cc1[nH]c(=O)[nH]c(=O)c1S(=O)(=O)Nc1cccc(Cl)c1C,-16%,x,-3%,x,x,x
NC(N)=NC(=S)Nc1ccc(Cl)cc1,u,u,x,u,10%,x
COc1ccc(C(C)=O)cc1COC(=O)c1cnc(C)cn1,-2%,-3%,2.2µM*,-4%,2%,-3%
CCCCOC(=O)c1ccc(NC(=O)c2cc3c(=O)n4cccc(C)c4nc3n2C)cc1,5%,x,x,x,x,x
C/C(=C\C(=O)c1ccc(Br)cc1)Nc1ccc(Cl)cc1,27µM*,14%,x,13%,u,-2%
Cc1ccc(S(=O)(=O)NN=Cc2ccc(N3CCOCC3)cc2)cc1[N+](=O)[O-],x,x,x,x,1%,x
CC(=O)Nc1nc(C)c(-c2csc(Nc3ccc(O)cc3)n2)s1,u,-6%,8%,-7%,1%,3%
CCCn1cnc2cc(NCc3ccccn3)ccc21,12µM*,3.2µM*,13µM*,3.2µM*,u,-5%
COc1ccc(C(=O)Nc2ccccc2C(=O)NC(Cc2ccc(O)cc2)C(=O)NNC(=O)c2ccccc2Cl)cc1 (configuration not stated),13µM*,-4%,-11%,2%,-1%,1%
O=C(CSc1nnc(-c2cccnc2)o1)Nc1ccccc1F,-1%,3.2µM*,x,3.2µM*,u,x
COc1cccc(CNC(=O)c2ccc(C3SCCS3)cc2)c1,17µM*,6%,x,4%,17%,x
Oc1ccccc1/C=N/NC(=S)NC1CC2CCC1C2 (configuration not stated),27µM*,2.8µM*,x,2µM*,12%,x
Cc1ccc(C2C(=O)N(C3CCCCCC3)CC(=O)N2C(C)C)cc1 (configuration not stated),4%,x,x,x,x,x
CCCc1ccc(-c2cc(NC(=O)CSc3nnc(N)s3)n(-c3ccccc3)n2)cc1,0.21µM*,1.3µM*,x,2.5µM*,u,x
COc1cccc(OC(=O)CSc2nnc(-c3ccc4c(c3)OCO4)o2)c1,-5%,x,x,x,x,x
C=CCc1c(C)nc(-c2ccccc2)nc1N/N=C/c1ccncc1,6µM*,28%,26%,14%,-5%,-8%
CCCOc1ccc(C(=O)Nc2ccc(NC(=O)c3cccs3)cc2)cc1,-3%,12%,x,1%,5%,x
Cn1cc(C(=O)C(=O)N2CCc3ccccc32)c2ccccc21,1%,2.8µM*,x,3.2µM*,u,x
O=C(O)/C=C/C(O)c1ccc(Cl)cc1 (configuration not stated),27µM*,4%[46.1 µM],-8%,4%[46.1 µM],-4%,-5%
O=C(CCCc1ccccn1)c1ccccc1,x,x,2.8µM*,x,x,-3%[7.66 µM]
CCN(CC)C(=S)SCC(=O)c1ccc(Br)cc1,19µM*,u,u,u,u,0%
Cc1ccc(Cn2ccc(NC(=O)c3cc(-c4ccc(Cl)c(Cl)c4)on3)n2)cc1,-6%,x,-2%,x,x,x
Cc1ccc(N/C=C(/C#N)c2ccsc2)cc1C,2.4µM*,x,13µM*,x,x,10%
CC(=O)OCC(=O)c1c[nH]c2ccccc12,-16%,0%,-1%,4%,1%,-6%
Cc1c(C(=O)N2CCc3ccccc3C2)oc2ccccc12,24µM*,22%,x,u,15%,x
Cc1cc(C)c2c(N)c(C(=O)Nc3ccccc3C(F)(F)F)sc2n1,-15%,x,x,x,x,x
CCn1cc(/C=N/NC(=O)c2ccc3c(c2)OCO3)cn1,u,11%,7%,0%,2%,1%
CCCCSCCCNC(=O)CN1C(=O)COc2ccc(S(=O)(=O)N3CCCC3)cc21,3%,x,-6%,x,x,x
